# Reference: PubChem BioAssay (NCATS)
# Where “and” joins values, the source holds several entries; their conditions need not be identical. Identical values can stand only once. Results filed as inconclusive are left out. Where a call stands in place of a potency, no number is given. Unmarked numbers belong to inactive results. Calls of active or inactive are those of the source. Unless noted, calls follow the shape of the dose curve; as a rule, active = well fitted curve in the direction sought with a large enough effect; inconclusive = small, poorly fitted or top-dose-only effect, or another doubt; inactive = no such curve, though single readings can be large; an effect the other way counts as inactive or inconclusive.
# Assays:
# [1] = molecular target: Calcium and integrin-binding protein 1 (Homo sapiens) (UniProt Q99828); assay: Validation qHTS for Identification of Calcium Integrin Binding protein 1 (CIB1) Competitor (AID 1508618)
# Sequence of Calcium and integrin-binding protein 1 (Homo sapiens) (Q99828 whole entry, looked up): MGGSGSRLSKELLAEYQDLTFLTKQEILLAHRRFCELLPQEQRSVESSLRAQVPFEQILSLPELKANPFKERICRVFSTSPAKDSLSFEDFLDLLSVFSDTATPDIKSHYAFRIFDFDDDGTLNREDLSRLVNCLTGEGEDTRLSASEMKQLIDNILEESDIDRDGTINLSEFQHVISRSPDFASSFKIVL
# How it was run: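 Fluorescence polarization with 1 uM CIB1-GST and 100 nM FITC-alphaIIb peptide in HEPES pH 7.4, NaCl, 5 mM CaCl2, Tween20. Compounds at up to 114 uM final, preincubated with protein 15 min; read after 15 min more at RT.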
# [2] = Confirmatory qHTS for small molecule stabilizers of the endoplasmic reticulum resident proteome: Secreted ER Calcium Modulated Protein (SERCaMP) assay (AID 1508628); also: potency is read from the fitted curve at half-maximal effect; nearly all actives have a fitted effect of over 40% in size
# How it was run: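 Reporter secretion upon ER calcium depletion (100 nM thapsigargin, 4 h, 37C) is measured as medium luminescence with coelenterazine, after 16 h compound pretreatment of SH-SY5Y-GLuc-SERCaMP cells; primary at three concentrations up to 38.3 uM, follow-up at 11 (up to 76.6 uM).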
# [3] = Cell Viability qHTS for small molecule stabilizers of the endoplasmic reticulum resident proteome (AID 1508629); details: cell viability counter-screen, 100 nM thapsigargin for final 4 h;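 also: human SH-SY5Y neuroblastoma cells carrying the GLuc-SERCaMP reporter; compound exposure about 46 h in total before the viability read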
# [4] = Primary qHTS for small molecule stabilizers of the endoplasmic reticulum resident proteome: Secreted ER Calcium Modulated Protein (SERCaMP) assay (AID 1508630)
# How it was run: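 The SH-SY5Y reporter protocol was run at 3 concentrations up to 38.3 uM (primary) or 11 concentrations (follow-up): 16 h compound, 100 nM thapsigargin for 4 h, then extracellular luciferase luminescence.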
# [5] = A High-Content qHTS Against Drug Library for the Identification of Small Molecules that Inhibit DYT1 Early Onset Primary Dystonia-Associated Cell Pathology (AID 1645839; calls by dose curve; also: series mostly up to about 46 µM)
# How it was run: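 Induced EGFP-delE TorsinA cells are imaged after 48 h of compound treatment. Punctate fusion-protein distribution gives the %pathology value, while nuclei counts flag toxicity. Wild-type EGFP-hTOR1A cells define the normal pattern.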
# [6] = molecular target: Cytochrome P450 2C9 (Homo sapiens) (UniProt P11712); assay: Cytochrome P450 family 2 subfamily C member 9 (CYP2C9) small molecule antagonists: luciferase biochemical (cell-free) qHTS assay (AID 1645842; active = well fitted curve in the direction sought with a large enough effect in the repeat runs; an effect the other way counts as inactive or inconclusive; also: nearly all actives have a fitted effect of over 55% in size; also: potency is read from the fitted curve at half-maximal effect)
# Sequence of Cytochrome P450 2C9 (Homo sapiens) (P11712 whole entry, looked up): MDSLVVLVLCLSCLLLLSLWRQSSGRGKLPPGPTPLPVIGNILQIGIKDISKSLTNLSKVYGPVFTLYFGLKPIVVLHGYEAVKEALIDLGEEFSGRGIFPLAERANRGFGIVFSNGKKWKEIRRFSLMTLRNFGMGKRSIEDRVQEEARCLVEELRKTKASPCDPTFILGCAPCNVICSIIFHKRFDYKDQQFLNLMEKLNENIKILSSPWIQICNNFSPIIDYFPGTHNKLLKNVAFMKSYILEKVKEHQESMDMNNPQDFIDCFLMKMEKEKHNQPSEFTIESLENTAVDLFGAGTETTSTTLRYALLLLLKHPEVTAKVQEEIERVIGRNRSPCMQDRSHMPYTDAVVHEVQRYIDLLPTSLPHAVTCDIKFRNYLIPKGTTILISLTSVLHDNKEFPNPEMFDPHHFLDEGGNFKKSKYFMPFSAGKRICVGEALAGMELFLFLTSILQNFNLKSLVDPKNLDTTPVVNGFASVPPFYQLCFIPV
# How it was run: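 P450-Glo CYP2C9 system: proluciferin substrate with enzyme in mix containing 0.4% BSA, 10 min at room temperature, then NADPH regeneration solution added and incubated 1 h at 37C. Detection reagent stopped reaction; luminescence read after 20 min as RLU.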
# [7] = molecular target: Calcium and integrin-binding protein 1 (Homo sapiens) (UniProt Q99828); assay: Primary qHTS for Identification of Calcium Integrin Binding Protein 1 (CIB1) Competitor (AID 1508620);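 also: GST tagged CIB1 binding a fluorescein labelled alphaIIb integrin peptide tracer; top concentration of the series differs between compounds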
# How it was run: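 Fluorescence polarization competition: CIB1-GST (1 uM final) preincubated with compound 15 min at room temperature, then FITC-labeled alphaIIb peptide (100 nM final) added for another 15 min. Polarization read at Ex 480/Em 540.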
smiles,measurement,setting,value
CN1C2CCC1CC(OC(=O)C(CO)c1ccccc1)C2 (stereo unspecified),Potency,[1],inactive
same,Potency,[2],39.8 µM (active)
same,max response,[3],-15.7% and 13.4%
same,Potency,[4],inactive
Clc1ccc2nsnc2c1NC1=NCCN1,Potency,[4],inactive
same,Potency,[5],inactive
same,Potency,[6],inactive
CN1CCN(CCCN2c3ccccc3Sc3ccc(Cl)cc32)CC1,Potency,[7],inactive
same,Potency,[4],inactive
same,Potency,[6],inactive
CS(=O)(=O)Nc1ccc([N+](=O)[O-])cc1Oc1ccccc1,Potency,[4],inactive
same,Potency,[5],inactive
same,Potency,[6],13.8 µM (active)
O=C(CCCN1CCC(O)(c2ccc(Cl)cc2)CC1)c1ccc(F)cc1,Potency,[1],inactive
same,Potency,[7],inactive
same,Potency,[6],inactive
